Source: ChEMBL document CHEMBL3988442, “University of Dundee, Small-Polar-MMV Screening Library” (2021)
Hit rate of the full screen: of about 69,000 compounds, about 1,000 (1.4%) showed an effect of 50% or more. Many of the other results were omitted from the sample, so strong results are more common in it than they were.

Tested on: Leishmania donovani
Experiment: Leishmania intramacrophage assay
Type: functional, organism-based
Set-up: scale not given: in the data most compounds retested in dose-response had high values

For `CNC(=O)[C@H]1C[C@@H]2CN(S(=O)(=O)c3ccc(C)cc3)C[C@@H]2N1C.O=C(O)C(F)(F)F`, the “Percent Effect” value (30.3 µM, […]) was 7.67%.
`CC(=O)Nc1nc(-c2ccc(F)cc2)c[nH]1` was tested, and the “Percent Effect” value (30.3 µM, […]) was -6.024%.
`NCCC(=O)N1CCC2(CC1)CN(C(=O)Cc1ccc(Cl)cc1)CCO2` was tested, and the “Percent Effect” value (30.3 µM, […]) was -0.5643%.
With `CN1CC(=O)N(c2ccsc2)CC12CCN(S(C)(=O)=O)C2.O=C(O)C(F)(F)F` (stereo not drawn) the “Percent Effect” value (30 µM, 30.03 µM) was 2.434%.
`COCCN1C[C@@H]2[C@@H](OC)CCN(Cc3ccc(C)o3)[C@@H]2C1.O=C(O)C(F)(F)F.O=C(O)C(F)(F)F` was tested, and the “Percent Effect” value (30.3 µM, […]) was 53%.
`COCCN1C[C@@H]2[C@@H](OC)CCN(Cc3ccco3)[C@@H]2C1.O=C(O)C(F)(F)F.O=C(O)C(F)(F)F` was tested, and the “Percent Effect” value (30.3 µM, […]) was 5.523%.
With `COCCN1C[C@H]2[C@@H](C1)N(Cc1ccc(C)o1)CC[C@H]2OC` the “Percent Effect” value (30 µM, 30.03 µM) was 22.66%.
`C/C(=C\c1ccco1)CN(C)C(C)c1ccccn1` (stereo not drawn) was tested, and the “Percent Effect” value (30.3 µM, […]) was 72.9%.
In the case of `CCC(CO)N(C/C(C)=C/c1ccco1)Cc1ccccn1` (stereo not drawn), the “Percent Effect” value (30.3 µM, […]) is reported as 3.364%.
In the case of `CC(c1ccccn1)N(C)Cc1ccc(CCC(C)(C)O)cc1` (stereo not drawn), the “Percent Effect” value (30.3 µM, […]) is reported as 34.83%.
In the case of `O=C(c1cscn1)N1CCCCC1c1nc2cc(F)ccc2[nH]1` (stereo not drawn), the “Percent Effect” value (30.3 µM, […]) is reported as 28.33%.
`CCS(=O)(=O)NCCCNCc1c(C)nn(C)c1N(C)C` was tested, and the “Percent Effect” value (30 µM) was -21.2%.
For `O=C(O)C(F)(F)F.O=C1CC(c2ccccc2)C2(CCN(CC3CC3)CC2)N1` (stereo not drawn), the “Percent Effect” value (30 µM, 30.03 µM) was 17.34%.
With `CCc1nc(C2CCCN2C(=O)Cc2cccs2)no1` (stereo not drawn) the “Percent Effect” value (30 µM) was 2.577%.
In the case of `Cc1cc(S(=O)(=O)NCC(C)(C)N)c(F)cc1F.Cl`, the “Percent Effect” value (30.3 µM, […]) is reported as 25.52%.
`CCOc1nc2cnccc2n(CC(=O)NCc2ccco2)c1=O` was tested, and the “Percent Effect” value (30.3 µM, […]) was -11.31%.
With `CCCc1nc(NCCCn2cccn2)c2c(n1)c(C)nn2CC` the “Percent Effect” value (30.3 µM, […]) was 56.39%.
For `CCCc1nc(NCCCO)c2c(n1)c(C)nn2CC`, the “Percent Effect” value (30 µM, 30.03 µM) was 3.921%.
With `CCCc1nc(NCCc2ccccc2)c2c(n1)c(C)nn2CC` the “Percent Effect” value (30.3 µM, […]) was 98.89%.
`CCCc1nc(NCCOC)c2c(n1)c(C)nn2CC` was tested, and the “Percent Effect” value (30.3 µM, […]) was 9.64%.
In the case of `CCCc1nc(NCCCOC)c2c(n1)c(C)nn2CC`, the “Percent Effect” value (30.3 µM, […]) is reported as -43.63%.
With `CCc1nc(NCCCn2cccn2)c2c(n1)c(C)nn2CC` the “Percent Effect” value (30.3 µM, […]) was -48.93%.
With `CCn1nc(C)c2nc(C)nc(NCCc3ccccc3)c21` the “Percent Effect” value (30.3 µM, […]) was 36.57%.
With `CCn1nc(C)c2nc(C)nc(NCCCn3cccn3)c21` the “Percent Effect” value (30.3 µM, […]) was -10.11%.
With `CCCc1nc(NCCCOCC)c2c(n1)c(C)nn2CC` the “Percent Effect” value (30.3 µM, […]) was 51.09%.
With `CCCNC(=O)CSCc1ccc(S(=O)(=O)N(C)C)o1` the “Percent Effect” value (30.3 µM, […]) was 6.939%.
In the case of `Nc1nc2c(c(NCC(c3cccnc3)N3CCOCC3)n1)CCNC2` (stereo not drawn), the “Percent Effect” value (30.3 µM, […]) is reported as 45.62%.
With `CCC(Nc1nnnn1-c1ccccc1)C(=O)NCc1cccs1` (stereo not drawn) the “Percent Effect” value (30.3 µM, […]) was 14.73%.
With `Cc1cnc(C(=O)N2Cc3ncn(C)c3C(COCC(C)C)C2)cn1.O=C(O)C(F)(F)F` (stereo not drawn) the “Percent Effect” value (30.3 µM, […]) was 30.84%.
`CN(CCc1noc(C2CC2)n1)C(=O)C1(N2CCCC2)CCCC1` was tested, and the “Percent Effect” value (30.3 µM, […]) was 28.86%.
In the case of `Cc1cc(NC(=O)NCCc2cccs2)n(C)n1`, the “Percent Effect” value (30 µM, 30.03 µM) is reported as -9.195%.
For `O=C(CN1CCCS1(=O)=O)NCCOc1ccc2c(c1)CCC2`, the “Percent Effect” value (30 µM, 30.03 µM) was 22.18%.
In the case of `CCc1nc(C2CCCN2c2ncc(C(N)=O)cc2Cl)no1` (stereo not drawn), the “Percent Effect” value (30.3 µM, […]) is reported as -6.943%.
With `Cc1cccnc1NCCNC(=O)c1cnc(-c2ccccn2)nc1O` the “Percent Effect” value (30.3 µM, […]) was 81.9%.
With `Cc1cccnc1NCCNC(=O)c1cnc(-c2cccs2)nc1O` the “Percent Effect” value (30.3 µM, […]) was 22.97%.
`Cc1nc(-c2ncc(C(=O)NCCNc3ncccc3C)c(O)n2)cs1` was tested, and the “Percent Effect” value (30.3 µM, […]) was 28.4%.
`O=C(c1occc1CN1C(=O)Cc2ccccc21)N1CCCCCC1` was tested, and the “Percent Effect” value (30.3 µM, […]) was 31.83%.
`Cc1cc(NC(=O)c2ccccc2Br)n(C)n1` was tested, and the “Percent Effect” value (30.3 µM, […]) was -1.29%.
`CC(C1CCN(Cc2ccc(N(C)C)nc2)CC1)N1CCOCC1` (stereo not drawn) was tested, and the “Percent Effect” value (30.3 µM, […]) was 35.27%.
With `CC(C1CCN(Cc2ccc(OC(F)F)cc2)CC1)N1CCOCC1` (stereo not drawn) the “Percent Effect” value (30.3 µM, […]) was 57.26%.
`CC(C1CCN(Cc2cccc(OC(F)F)c2)CC1)N1CCOCC1` (stereo not drawn) was tested, and the “Percent Effect” value (30.3 µM, […]) was 37.87%.
With `CC(C)Oc1cccc(CN2CCC(c3n[nH]c4ncccc34)CC2)c1` the “Percent Effect” value (30.3 µM, […]) was -3.157%.
`CC(C1CCN(Cc2ccccc2OC(F)F)CC1)N1CCOCC1` (stereo not drawn) was tested, and the “Percent Effect” value (30.3 µM, […]) was 38.92%.
`CC(C)Oc1cccc(CN2CCC(C(C)N3CCOCC3)CC2)c1` (stereo not drawn) was tested, and the “Percent Effect” value (30.3 µM, […]) was 60.52%.
`CN1CCN(C(=O)c2n[nH]c3c2CN(C2CCOC2)CC3)CC1` (stereo not drawn) was tested, and the “Percent Effect” value (30.3 µM, […]) was 7.447%.
In the case of `CCc1c(C)sc2c1c(N)nc(=O)n2CCN1CCCCC1`, the “Percent Effect” value (30.3 µM, […]) is reported as 45.7%.
For `OC(CN1CCC(c2ccn[nH]2)CC1)c1ccccc1F` (stereo not drawn), the “Percent Effect” value (30 µM) was 30.71%.
With `COC[C@@]12CCC[C@@H]1CN(C(=O)COC1CCCC1)C2` the “Percent Effect” value (30.3 µM, […]) was 36.81%.
In the case of `CN(C)C(=O)COC1COC2(CCN(c3cccc(F)c3)CC2)C1.O=C(O)C(F)(F)F` (stereo not drawn), the “Percent Effect” value (30.3 µM, […]) is reported as 52.62%.
In the case of `COc1ccccc1CN1CC[C@]2(C[C@@H](OCC(=O)N(C)C)CO2)C1.O=C(O)C(F)(F)F`, the “Percent Effect” value (30.3 µM, […]) is reported as 48.44%.
In the case of `CN(C)C(=O)CO[C@H]1CO[C@@]2(CCN(Cc3ccoc3)C2)C1`, the “Percent Effect” value (30.3 µM, […]) is reported as 51.04%.
With `Cc1ccc(N2CCC3(CC2)CC(OCC(=O)N(C)C)CO3)nn1` (stereo not drawn) the “Percent Effect” value (30 µM, 30.03 µM) was 10.68%.
With `CN(C)C(=O)CO[C@H]1CO[C@@]2(CCN(Cc3ccsc3)C2)C1.O=C(O)C(F)(F)F` the “Percent Effect” value (30.3 µM, […]) was 39.07%.
In the case of `CN(C)C(=O)COC1COC2(CCN(c3ncccn3)CC2)C1` (stereo not drawn), the “Percent Effect” value (30.3 µM, […]) is reported as 64.89%.
For `CCOC1COC2(CCN(Cc3cccc(F)c3)CC2)C1.O=C(O)C(F)(F)F` (stereo not drawn), the “Percent Effect” value (30 µM, 30.03 µM) was 37.88%.
`COc1ccc(OCC(=O)NS(=O)(=O)c2ccc(Br)s2)cc1` was tested, and the “Percent Effect” value (30 µM) was -22.07%.
With `Cc1occc1C(=O)N1CCCn2cnc(CN3CCCC3=O)c2C1` the “Percent Effect” value (30.3 µM, […]) was 1.546%.
For `CCOc1ccc(NC(C)=O)cc1S(=O)(=O)Nc1ccon1`, the “Percent Effect” value (30.3 µM, […]) was 32.01%.
For `CC(C)C(=O)Nc1ncn(Cc2cccc(Br)c2)n1`, the “Percent Effect” value (30.3 µM, […]) was 26.25%.
For `O=C(c1ccoc1)N1CC[C@@H]2O[C@@H](COCC3CCOCC3)CC[C@@H]21`, the “Percent Effect” value (30.3 µM, […]) was 5.212%.
With `Cn1nc(C2CC2)cc1C(=O)N1CCC(c2nnsc2S(C)(=O)=O)CC1` the “Percent Effect” value (30.3 µM, […]) was 16.49%.
In the case of `Cn1ncc(Cl)c1C(=O)N1CCC(c2nnsc2S(C)(=O)=O)CC1`, the “Percent Effect” value (30.3 µM, […]) is reported as 50.11%.
`Cn1nccc1C(=O)N1CCC(c2nnsc2S(C)(=O)=O)CC1` was tested, and the “Percent Effect” value (30.3 µM, […]) was 17.02%.
